The text below walks through data of the supplement of paper PMC7393113.

± gives the standard deviation of the averaged measurements.

In one experiment the test system is iBMDM (immortalised mouse bone-marrow-derived macrophages), LPS-stimulated. Kind of experiment: mitochondrial superoxide (MitoSOX fluorescence) fold increase over unstimulated control; higher = more LPS-induced mitochondrial ROS (less inhibition). To be noted: inhibitor concentration: 500 nM; LPS: 100 ng/ml; time after LPS: 2 h. The essentials: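 Cells were immortalised mouse bone-marrow-derived macrophages, plated in triplicate and switched to phenol-red-free 1% FCS/DMEM for 20 h. Kinase inhibitors (500 nM, 30 min) preceded MitoSox loading (1 μM, 10 min) and LPS addition (100 ng/ml), with 510/580 nm fluorescence read every 60 min for 4 h. Mitochondrial superoxide is reported as averaged fold induction over untreated macrophages.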
`CNC(=O)c1cc(Oc2ccc(NC(=O)Nc3cc(C(C)(C)C)nn3-c3ccc4ncccc4c3)c(F)c2)ccn1` [DCC-2036 (Rebastinib)] yielded a mitochondrial superoxide of 1.33 ± 0.075.

`COc1ccc(-c2cc3c(C)nc(N)nc3n([C@H]3CC[C@H](OCCO)CC3)c2=O)cn1` displayed a mitochondrial superoxide of 1.53 ± 0.056.

In the case of `O=C1NC(=O)/C(=C/c2ccc3c(c2)OC(F)(F)O3)S1`, the mitochondrial superoxide turned out to be 1.4 ± 0.033.

`O=C(O)c1ccc(Nc2ncc3c(n2)-c2ccc(Cl)cc2C(c2c(F)cccc2F)=NC3)cc1` registered a mitochondrial superoxide of 1.45 ± 0.044.

On to `Cc1ccc(NC(=O)c2cccc(C(C)(C)C#N)c2)cc1Nc1ccc2ncn(C)c(=O)c2c1`, for which the mitochondrial superoxide was found to be 1.14 ± 0.084.

`CC(C)CC(=O)Nc1n[nH]c2c1CN(C(=O)C1CCN(C)CC1)C2(C)C`: the mitochondrial superoxide was determined as 1.13 ± 0.04.

`NC(=O)c1cccc(-c2cc(Nc3ccc(OC(F)(F)F)cc3)ncn2)c1`: the mitochondrial superoxide turned out to be 1.11 ± 0.054.

`O=S(=O)(NCCNCC=Cc1ccc(Br)cc1)c1cccc2cnccc12`: the mitochondrial superoxide was 1.15 ± 0.074.

`CCCS(=O)(=O)Nc1ccc(F)c(C(=O)c2c[nH]c3ncc(Cl)cc23)c1F`: the mitochondrial superoxide worked out at 1.26 ± 0.15.

For the molecule `Cc1cc(Nc2ncnc3ccc(-c4ccc(CNCCS(C)(=O)=O)o4)cc23)ccc1Oc1ccn2ncnc2c1` [HER2-Inhibitor-1], the mitochondrial superoxide came out at 1.34 ± 0.074.

`O=C(NCc1ccccc1)c1csc(Nc2ccncn2)n1` [Thiazovivin] registered a mitochondrial superoxide of 1.2 ± 0.078.

As for `COc1cccc(-c2cc(=O)c3ccccc3o2)c1N`, the mitochondrial superoxide was 1.57 ± 0.021.

On to `COc1cc(Nc2nc3ccccc3nc2NS(=O)(=O)c2ccc(NC(=O)c3ccc(C)c(OC)c3)cc2)cc(OC)c1`, for which the mitochondrial superoxide worked out at 1.23 ± 0.06.

In turn, `CCc1cncnc1N1CCN(Cc2nc3ccc(C(F)(F)F)cc3[nH]2)CC1` showed a mitochondrial superoxide of 1.23 ± 0.037.

With `Cc1cc(C(C)Nc2ccccc2)c2nc(N3CCOCC3)cc(=O)n2c1` (centres undefined), the mitochondrial superoxide was 1.66 ± 0.072.

Regarding `O=C1NC(=O)/C(=C/c2ccc3nccc(-c4ccncc4)c3c2)S1`, the mitochondrial superoxide was 1.23 ± 0.11.

`C=CC(=O)Nc1cccc(Oc2nc(Nc3ccc(N4CCN(C)CC4)cc3)ncc2Cl)c1` yielded a mitochondrial superoxide of 1.71 ± 0.056.

Molecule `CCCCCCCCCCCCc1ccc(S(=O)(=O)Nc2nncs2)cc1` gave a mitochondrial superoxide of 1.2 ± 0.016.

On to `Cc1ccccc1-n1c(Cn2nc(-c3cccc(O)c3)c3c(N)ncnc32)nc2cccc(C)c2c1=O`, for which the mitochondrial superoxide is 1.34 ± 0.033.

Molecule `COc1cc2c(N3CCN(C(=O)Nc4ccc(OC(C)C)cc4)CC3)ncnc2cc1OCCCN1CCCCC1` [Tandutinib (MLN518)] showed a mitochondrial superoxide of 1.77 ± 0.029.

`FC(F)(F)c1ccc(/C=C/c2nc(COc3ccc(CCCCn4ccnn4)cc3)co2)cc1` [Mubritinib (TAK 165)]: the mitochondrial superoxide came to 1.17 ± 0.075.

`NC(=O)Nc1cc(-c2cccc(F)c2)sc1C(=O)N[C@H]1CCCNC1` came in with a mitochondrial superoxide of 1.11 ± 0.028.

On to `C[C@@H](Oc1cc(-n2cnc3ccc(CN4CCN(C)CC4)cc32)sc1C(N)=O)c1ccccc1C(F)(F)F`, for which the mitochondrial superoxide was found to be 1.22 ± 0.025.

The molecule `CN1CCN(c2ccc3nc(-c4c(N)c5c(F)cccc5[nH]c4=O)[nH]c3c2)CC1` [Dovitinib (TKI-258) Dilactic Acid] displayed a mitochondrial superoxide of 1.32 ± 0.03.

As to `Nc1ccc(C(=O)Nc2cccc(-c3nc(N4CCOCC4)c4oc5ncccc5c4n3)c2)cn1`, the mitochondrial superoxide was 1.23 ± 0.053.

`C=CC(=O)Nc1cccc(Nc2nc(Nc3ccc(OCCOC)cc3)ncc2F)c1`: the mitochondrial superoxide came out at 1.24 ± 0.072.

The molecule `O=c1ncn2nc(Sc3ccc(F)cc3F)ccc2c1-c1c(Cl)cccc1Cl` had a mitochondrial superoxide of 1.21 ± 0.014.

`Cc1c(CN2CCN(C(=O)[C@H](C)O)CC2)sc2c(N3CCOCC3)nc(-c3cnc(N)nc3)nc12` gave a mitochondrial superoxide of 1.44 ± 0.057.

For `Cn1c(=O)c(F)c(Nc2ccc(I)cc2F)c2c(=O)n(C[C@@H](O)CO)cnc21`, the mitochondrial superoxide was found to be 1.39 ± 0.028.

`COC(=O)Nc1ccc(-c2nc(N3CCOCC3)c3cnn(C4CCN(C(=O)OC)CC4)c3n2)cc1` yielded a mitochondrial superoxide of 1.13 ± 0.02.

The molecule `O=C1NC(=O)/C(=C/c2cccc(C(F)(F)F)c2)S1` showed a mitochondrial superoxide of 1.35 ± 0.074.

`OCCn1cc(-c2cnc3nnn(Cc4ccc5ncccc5c4)c3n2)cn1` displayed a mitochondrial superoxide of 1.41 ± 0.018.

In turn, `S=C(NCc1ccc2c(c1)OCO2)N1CCN(c2ncnc3c2oc2ccccc23)CC1` [Amuvatinib (MP-470)] had a mitochondrial superoxide of 1.21 ± 0.076.

On to `Cc1ccc(-n2nc(C(C)(C)C)cc2NC(=O)Nc2ccc(OCCN3CCOCC3)c3ccccc23)cc1` [BIRB 796 (Doramapimod)], for which the mitochondrial superoxide worked out at 1.11 ± 0.024.

For the molecule `Cc1ccc(C(=O)Nc2ccc(CN3CCN(C)CC3)c(C(F)(F)F)c2)cc1C#Cc1cnc2cccnn12`, the mitochondrial superoxide is 1.13 ± 0.014.

Consider `C=CC(=O)N1CCC[C@@H](n2nc(-c3ccc(Oc4ccccc4)cc3)c3c(N)ncnc32)C1`, for which the mitochondrial superoxide amounted to 1.32 ± 0.041.

Molecule `Cc1ccc([N+](=O)[O-])cc1S(=O)(=O)N(C)/N=C/c1cnc2ccc(Br)cn12` displayed a mitochondrial superoxide of 1.17 ± 0.015.

Still in this experiment, the particulars now being: inhibitor concentration: 500 nM; LPS: 100 ng/ml; time after LPS: 4 h.
`CNC(=O)c1cc(Oc2ccc(NC(=O)Nc3cc(C(C)(C)C)nn3-c3ccc4ncccc4c3)c(F)c2)ccn1` [DCC-2036 (Rebastinib)] yielded a mitochondrial superoxide of 1.6 ± 0.03.

`COc1ccc(-c2cc3c(C)nc(N)nc3n([C@H]3CC[C@H](OCCO)CC3)c2=O)cn1` showed a mitochondrial superoxide of 1.74 ± 0.049.

In turn, `O=C1NC(=O)/C(=C/c2ccc3c(c2)OC(F)(F)O3)S1` returned a mitochondrial superoxide of 1.51 ± 0.068.

Consider `O=C(O)c1ccc(Nc2ncc3c(n2)-c2ccc(Cl)cc2C(c2c(F)cccc2F)=NC3)cc1`, for which the mitochondrial superoxide was determined as 1.46 ± 0.052.

`Cc1ccc(NC(=O)c2cccc(C(C)(C)C#N)c2)cc1Nc1ccc2ncn(C)c(=O)c2c1` had a mitochondrial superoxide of 1.349 ± 0.011.

In the case of `CC(C)CC(=O)Nc1n[nH]c2c1CN(C(=O)C1CCN(C)CC1)C2(C)C`, the mitochondrial superoxide came out at 1.27 ± 0.079.

Take `NC(=O)c1cccc(-c2cc(Nc3ccc(OC(F)(F)F)cc3)ncn2)c1`: the mitochondrial superoxide was found to be 1.21 ± 0.082.

`O=S(=O)(NCCNCC=Cc1ccc(Br)cc1)c1cccc2cnccc12` returned a mitochondrial superoxide of 1.28 ± 0.07.

`CCCS(=O)(=O)Nc1ccc(F)c(C(=O)c2c[nH]c3ncc(Cl)cc23)c1F` registered a mitochondrial superoxide of 1.34 ± 0.21.

`Cc1cc(Nc2ncnc3ccc(-c4ccc(CNCCS(C)(=O)=O)o4)cc23)ccc1Oc1ccn2ncnc2c1` [HER2-Inhibitor-1]: the mitochondrial superoxide came to 1.57 ± 0.063.

Molecule `O=C(NCc1ccccc1)c1csc(Nc2ccncn2)n1` [Thiazovivin] yielded a mitochondrial superoxide of 1.29 ± 0.11.

The molecule `COc1cccc(-c2cc(=O)c3ccccc3o2)c1N` registered a mitochondrial superoxide of 1.67 ± 0.04.

`COc1cc(Nc2nc3ccccc3nc2NS(=O)(=O)c2ccc(NC(=O)c3ccc(C)c(OC)c3)cc2)cc(OC)c1` had a mitochondrial superoxide of 1.33 ± 0.061.

Molecule `CCc1cncnc1N1CCN(Cc2nc3ccc(C(F)(F)F)cc3[nH]2)CC1` gave a mitochondrial superoxide of 1.34 ± 0.1.

`Cc1cc(C(C)Nc2ccccc2)c2nc(N3CCOCC3)cc(=O)n2c1` (centres undefined): the mitochondrial superoxide was found to be 1.74 ± 0.094.

For `O=C1NC(=O)/C(=C/c2ccc3nccc(-c4ccncc4)c3c2)S1`, the mitochondrial superoxide was determined as 1.33 ± 0.1.

In turn, `C=CC(=O)Nc1cccc(Oc2nc(Nc3ccc(N4CCN(C)CC4)cc3)ncc2Cl)c1` registered a mitochondrial superoxide of 1.8 ± 0.14.

As for `CCCCCCCCCCCCc1ccc(S(=O)(=O)Nc2nncs2)cc1`, the mitochondrial superoxide stood at 1.2 ± 0.038.

`Cc1ccccc1-n1c(Cn2nc(-c3cccc(O)c3)c3c(N)ncnc32)nc2cccc(C)c2c1=O` came in with a mitochondrial superoxide of 1.42 ± 0.034.

Molecule `COc1cc2c(N3CCN(C(=O)Nc4ccc(OC(C)C)cc4)CC3)ncnc2cc1OCCCN1CCCCC1` [Tandutinib (MLN518)] showed a mitochondrial superoxide of 1.72 ± 0.062.

As to `FC(F)(F)c1ccc(/C=C/c2nc(COc3ccc(CCCCn4ccnn4)cc3)co2)cc1` [Mubritinib (TAK 165)], the mitochondrial superoxide is 1.296 ± 0.0099.

`NC(=O)Nc1cc(-c2cccc(F)c2)sc1C(=O)N[C@H]1CCCNC1` returned a mitochondrial superoxide of 1.25 ± 0.1.

`C[C@@H](Oc1cc(-n2cnc3ccc(CN4CCN(C)CC4)cc32)sc1C(N)=O)c1ccccc1C(F)(F)F`: the mitochondrial superoxide is 1.35 ± 0.048.

In turn, `CN1CCN(c2ccc3nc(-c4c(N)c5c(F)cccc5[nH]c4=O)[nH]c3c2)CC1` [Dovitinib (TKI-258) Dilactic Acid] yielded a mitochondrial superoxide of 1.51 ± 0.041.

For `Nc1ccc(C(=O)Nc2cccc(-c3nc(N4CCOCC4)c4oc5ncccc5c4n3)c2)cn1`, the mitochondrial superoxide turned out to be 1.24 ± 0.028.

As to `C=CC(=O)Nc1cccc(Nc2nc(Nc3ccc(OCCOC)cc3)ncc2F)c1`, the mitochondrial superoxide was determined as 1.29 ± 0.019.

With `O=c1ncn2nc(Sc3ccc(F)cc3F)ccc2c1-c1c(Cl)cccc1Cl`, the mitochondrial superoxide was 1.28 ± 0.037.

`Cc1c(CN2CCN(C(=O)[C@H](C)O)CC2)sc2c(N3CCOCC3)nc(-c3cnc(N)nc3)nc12` yielded a mitochondrial superoxide of 1.5 ± 0.061.

`Cn1c(=O)c(F)c(Nc2ccc(I)cc2F)c2c(=O)n(C[C@@H](O)CO)cnc21` gave a mitochondrial superoxide of 1.51 ± 0.055.

As to `COC(=O)Nc1ccc(-c2nc(N3CCOCC3)c3cnn(C4CCN(C(=O)OC)CC4)c3n2)cc1`, the mitochondrial superoxide was 1.14 ± 0.024.

For `O=C1NC(=O)/C(=C/c2cccc(C(F)(F)F)c2)S1`, the mitochondrial superoxide is 1.53 ± 0.05.

Consider `OCCn1cc(-c2cnc3nnn(Cc4ccc5ncccc5c4)c3n2)cn1`, for which the mitochondrial superoxide amounted to 1.498 ± 0.0039.

Molecule `S=C(NCc1ccc2c(c1)OCO2)N1CCN(c2ncnc3c2oc2ccccc23)CC1` [Amuvatinib (MP-470)] came in with a mitochondrial superoxide of 1.15 ± 0.063.

In turn, `Cc1ccc(-n2nc(C(C)(C)C)cc2NC(=O)Nc2ccc(OCCN3CCOCC3)c3ccccc23)cc1` [BIRB 796 (Doramapimod)] gave a mitochondrial superoxide of 1.22 ± 0.032.

`Cc1ccc(C(=O)Nc2ccc(CN3CCN(C)CC3)c(C(F)(F)F)c2)cc1C#Cc1cnc2cccnn12` had a mitochondrial superoxide of 1.23 ± 0.048.

Molecule `C=CC(=O)N1CCC[C@@H](n2nc(-c3ccc(Oc4ccccc4)cc3)c3c(N)ncnc32)C1` yielded a mitochondrial superoxide of 1.46 ± 0.043.

The molecule `Cc1ccc([N+](=O)[O-])cc1S(=O)(=O)N(C)/N=C/c1cnc2ccc(Br)cn12` gave a mitochondrial superoxide of 1.21 ± 0.027.
